Results taken from PubChem BioAssay (NCATS).
Results filed as inconclusive are left out. Active and inactive are the calls of the source. Unless noted, calls come from the whole dose curve; as a rule, active = well fitted inhibition curve with a large enough effect; inconclusive = small, poorly fitted or top-dose-only effect; inactive = no such curve, though single readings can be large or run the other way.

How the values were obtained:
[1] = target: Glucocorticoid receptor (Homo sapiens) (UniProt P04150); experiment: GR-EFC Redistribution (AID 451; calls by dose curve; note: potency is the fitted concentration of half-maximal effect); settings: CHO-K1 GR-EFC translocation, beta-gal luminescence, 2 h
Procedure, shortened: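 Translocation of GR-ED fusion to nuclear EA restores b-gal, read by luminescence after 1 h room-temperature detection. Engineered CHO-K1 biosensor cells, 1,000/well, exposed 2 h at 37 C to titrations up to 46 uM final.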

[2] = target: 3',5'-cyclic-AMP phosphodiesterase 4B (Homo sapiens) (UniProt Q07343); experiment: qHTS Assay for Inhibitors of PDE-IV (AID 607; active = well fitted activation curve with a large enough effect in the main read-out, with a control signal flat, not every such curve was filed as active); settings: HEK293 ACTOne CNG channel cells, membrane potential fluorescence; series mostly up to 22.9 µM
Procedure, shortened: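 The readout is membrane depolarisation from a cAMP-sensing CNG channel, detected with a potential dye at ex 535/em 590. Cells were HEK293-derived (endogenous PDE-IV) at 1000 cells/well, titrated up to 22.9 uM final.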

[3] = target: Cytochrome P450 2D6 (Homo sapiens) (UniProt P10635); experiment: qHTS Assay for Inhibitors and Substrates of Cytochrome P450 2D6 (AID 891); settings: recombinant CYP2D6, luciferin-ME EGE luminescence; series mostly up to 57.1 µM;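 note: luciferin methyl ether substrate demethylated by CYP2D6 with NADPH regeneration; nearly all actives have a fitted effect of over 60% in size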
Procedure, shortened: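 Human CYP2D6 (5 nM) with 30 uM Luciferin-ME EGE (at Km) in 100 mM KPO4, compound preincubated 10 min, then NADPH regeneration system for 60 min at room temperature. Luciferin read by luminescence; normalized to 1.43 uM quinidine.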

[4] = target: Cytochrome P450 2C19 (Homo sapiens) (UniProt P33261); experiment: qHTS Assay for Inhibitors and Substrates of Cytochrome P450 2C19 (AID 899); settings: recombinant CYP2C19, luciferin-H EGE luminescence; series mostly up to 57.1 µM; note: nearly all actives have a fitted effect of over 60% in size
Procedure, shortened: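 5nM enzyme + 10uM Luciferin-H EGE (=KM), 50mM KPO4; cpd pin-transferred, 10 min 37C; NADPH regen, 60 min 37C; stopped w/ luciferin detection reagent, 20 min; luminescence. Normalized to 57uM ketoconazole (AC100).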

Measured: Potency

3',5'-cyclic-AMP phosphodiesterase 4B (Homo sapiens), sequence (Q07343 whole entry, looked up): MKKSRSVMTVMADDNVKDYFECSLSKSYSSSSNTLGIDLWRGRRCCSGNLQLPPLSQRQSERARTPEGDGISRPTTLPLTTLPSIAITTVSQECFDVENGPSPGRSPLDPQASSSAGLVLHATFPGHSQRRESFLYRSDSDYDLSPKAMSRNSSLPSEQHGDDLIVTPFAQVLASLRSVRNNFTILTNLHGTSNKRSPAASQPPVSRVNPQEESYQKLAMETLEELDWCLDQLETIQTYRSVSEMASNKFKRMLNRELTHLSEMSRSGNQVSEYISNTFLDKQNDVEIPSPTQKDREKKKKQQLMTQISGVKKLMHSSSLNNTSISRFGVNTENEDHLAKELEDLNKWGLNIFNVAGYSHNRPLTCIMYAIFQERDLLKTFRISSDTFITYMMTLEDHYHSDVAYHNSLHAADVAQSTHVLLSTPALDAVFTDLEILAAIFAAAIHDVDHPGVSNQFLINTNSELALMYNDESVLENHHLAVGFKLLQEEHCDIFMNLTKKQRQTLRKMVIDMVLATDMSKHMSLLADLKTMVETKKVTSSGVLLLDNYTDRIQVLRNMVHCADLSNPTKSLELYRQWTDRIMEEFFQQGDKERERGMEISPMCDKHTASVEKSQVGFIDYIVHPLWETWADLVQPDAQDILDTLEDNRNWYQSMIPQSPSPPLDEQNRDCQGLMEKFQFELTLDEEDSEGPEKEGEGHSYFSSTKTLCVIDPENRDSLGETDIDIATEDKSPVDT
Cytochrome P450 2C19 (Homo sapiens), sequence (P33261 whole entry, looked up): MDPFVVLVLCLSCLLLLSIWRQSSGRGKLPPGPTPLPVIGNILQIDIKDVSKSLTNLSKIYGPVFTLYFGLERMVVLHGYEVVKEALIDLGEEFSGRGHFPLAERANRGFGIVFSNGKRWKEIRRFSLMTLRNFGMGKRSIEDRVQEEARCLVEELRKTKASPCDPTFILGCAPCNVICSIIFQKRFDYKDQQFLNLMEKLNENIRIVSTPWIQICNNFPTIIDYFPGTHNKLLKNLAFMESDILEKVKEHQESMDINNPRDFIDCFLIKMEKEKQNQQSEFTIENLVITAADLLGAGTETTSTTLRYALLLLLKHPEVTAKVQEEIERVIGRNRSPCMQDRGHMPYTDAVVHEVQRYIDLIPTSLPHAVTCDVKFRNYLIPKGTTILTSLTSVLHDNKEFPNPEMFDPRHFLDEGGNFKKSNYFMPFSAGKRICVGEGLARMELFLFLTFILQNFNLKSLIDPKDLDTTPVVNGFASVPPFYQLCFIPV
Glucocorticoid receptor (Homo sapiens), sequence (P04150 whole entry, looked up, the tested form may be a part): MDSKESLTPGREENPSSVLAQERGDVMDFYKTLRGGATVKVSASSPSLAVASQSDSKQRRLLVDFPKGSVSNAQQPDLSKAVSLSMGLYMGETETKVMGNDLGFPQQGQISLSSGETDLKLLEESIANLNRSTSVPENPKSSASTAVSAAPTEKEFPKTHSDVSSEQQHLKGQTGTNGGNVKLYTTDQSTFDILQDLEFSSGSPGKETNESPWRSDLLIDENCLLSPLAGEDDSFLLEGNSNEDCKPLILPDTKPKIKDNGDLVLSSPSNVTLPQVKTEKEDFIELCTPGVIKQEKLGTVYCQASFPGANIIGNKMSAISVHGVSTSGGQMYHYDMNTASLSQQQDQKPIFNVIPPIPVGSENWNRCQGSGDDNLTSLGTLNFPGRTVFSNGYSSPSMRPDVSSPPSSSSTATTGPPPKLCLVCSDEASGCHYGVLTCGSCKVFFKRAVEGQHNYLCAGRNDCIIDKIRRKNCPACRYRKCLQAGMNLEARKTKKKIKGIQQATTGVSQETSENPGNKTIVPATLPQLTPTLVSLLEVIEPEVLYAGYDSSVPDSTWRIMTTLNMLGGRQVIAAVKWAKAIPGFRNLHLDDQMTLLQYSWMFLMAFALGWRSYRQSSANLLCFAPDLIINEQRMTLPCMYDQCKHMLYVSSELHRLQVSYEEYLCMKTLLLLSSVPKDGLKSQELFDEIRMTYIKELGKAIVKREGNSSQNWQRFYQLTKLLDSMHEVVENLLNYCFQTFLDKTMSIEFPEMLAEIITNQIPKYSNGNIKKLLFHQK
Cytochrome P450 2D6 (Homo sapiens), sequence (P10635 whole entry, looked up): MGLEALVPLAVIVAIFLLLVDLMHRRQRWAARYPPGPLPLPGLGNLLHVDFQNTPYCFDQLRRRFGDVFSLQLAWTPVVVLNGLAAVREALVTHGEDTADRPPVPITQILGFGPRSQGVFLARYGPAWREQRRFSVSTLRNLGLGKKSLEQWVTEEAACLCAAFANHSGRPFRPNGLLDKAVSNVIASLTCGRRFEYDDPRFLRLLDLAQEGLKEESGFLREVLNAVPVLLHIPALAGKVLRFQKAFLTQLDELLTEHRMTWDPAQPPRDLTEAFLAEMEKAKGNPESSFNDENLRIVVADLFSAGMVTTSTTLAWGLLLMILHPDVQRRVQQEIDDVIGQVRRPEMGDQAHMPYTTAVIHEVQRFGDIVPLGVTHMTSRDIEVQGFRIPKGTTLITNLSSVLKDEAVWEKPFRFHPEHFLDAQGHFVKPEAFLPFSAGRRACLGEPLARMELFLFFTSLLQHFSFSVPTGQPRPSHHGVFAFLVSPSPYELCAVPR

CC(C)C[C@@H](CC(=O)N[C@H](CC(=O)N[C@@H]1CCNC[C@H]1C(=O)N[C@H](CC(=O)N[C@@H](CCC(=O)O)CC(=O)O)Cc1c[nH]c2ccccc12)C(C)C)NC(=O)[C@@H]1CCCC[C@H]1N
inactive: [1] > 46 µM | [2] | [3] | [4]
